In PubChem BioAssay (NCATS):
Results filed as inconclusive are left out. Active and inactive are the calls of the source. Calls follow the shape of the dose curve; as a rule, active = well fitted inhibition curve with a large enough effect; inconclusive = small, poorly fitted or top-dose-only effect; inactive = flat fitted curve, though single readings scatter.

Columns and labels:
Assay in all cases: Cytotoxic Profiling of Annotated Libraries Using Quantitative High-Throughput Screening (AID 1296008); also: nearly all actives have a fitted effect of over 60% in size
Conditions in all cases: Five cell lines viability, CellTiter-Glo ATP luminescence, 48-72 h; max response: stronger effect = lower value
CRL-7250 = normal cell line; tested on: CRL-7250
In short: (§1)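 Cytotoxicity was measured as CellTiter-Glo ATP luminescence, read after 10 min at room temperature. Compound treatment of the cells lasted 48 or 72 hr at 37 degrees Celsius in a qHTS format.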

HEK293 = tested on: HEK293
In short: as §1

HaCat = tested on: HaCat
In short: as §1

KB-3-1 = tested on: KB-3-1
In short: as §1

NIH3T3 = tested on: NIH3T3
In short: as §1
% is scaled to controls: 0 for no effect and ±100 for the full control effect; potency is read from the fitted curve at half-maximal effect.

CN[C@H]1[C@H](O)[C@H](O[C@@H]2[C@@H](O)[C@H](O[C@H]3O[C@H]([C@H](C)O)[C@@H](O)[C@H](O)[C@H]3N)[C@@H](N)C[C@H]2N)OC[C@@]1(C)O
inactive: outcome (CRL-7250) | max response (HEK293) -1.94% | outcome (HaCat) | max response (KB-3-1) 3.55% | max response (NIH3T3) 4.53%

O=C(O)c1ccnc2cc(C(OCCN3CCCCC3)c3ccccc3Cl)[nH]c12 (stereo not given)
inactive: outcome (CRL-7250) | outcome (HEK293) | outcome (HaCat) | outcome (KB-3-1) | max response (NIH3T3) -0.205%

CN(C)CCc1c[nH]c2ccc(CN3CCN(C)S3(=O)=O)cc12
inactive: max response (CRL-7250) 3.29% | max response (HEK293) -0.516% | outcome (HaCat) | max response (KB-3-1) -6.8% | outcome (NIH3T3)

COC(=O)C1(C)CCC(O)C2(C)c3cc(O)c(C(C)C)cc3C(O)C(OC(C)=O)C12 (stereo not given)
inactive: outcome (CRL-7250) | max response (HEK293) 3.05% | outcome (HaCat) | outcome (KB-3-1) | max response (NIH3T3) 3.45%

C[C@H](NC(=O)Cc1cc(F)cc(F)c1)C(=O)N[C@@H]1N=C(c2ccccc2)c2ccccc2N(C)C1=O
inactive: outcome (CRL-7250) | max response (HEK293) -14.2% | outcome (HaCat) | max response (KB-3-1) 4.54% | max response (NIH3T3) -0.0571%

COC1=CC(=O)O[C@@H](/C=C/c2ccccc2)C1
inactive: max response (CRL-7250) -9.99% | max response (HEK293) -8.8% | outcome (HaCat) | outcome (KB-3-1) | outcome (NIH3T3)

CN1CCCC1CCOC(c1cc2nccc(C(=O)O)c2[nH]1)c1ccccc1Cl (stereo not given)
inactive: outcome (CRL-7250) | max response (HEK293) 1.78% | max response (HaCat) -3.9% | max response (KB-3-1) 7.27% | outcome (NIH3T3)

Clc1ccc(OCC2=NCCN2)cc1Cl
inactive: outcome (CRL-7250) | outcome (HEK293) | outcome (HaCat) | max response (KB-3-1) 6.44% | outcome (NIH3T3)

COC1CC(O[C@H]2CC[C@@]3(C)C(=CCC4C3C(O)[C@@H](O)[C@]3(C)[C@@H](C(C)=O)CC[C@]43O)C2)OC(C)C1OC1CC(OC)C(OC2OC(C)C(O)C(O)C2O)C(C)O1 (stereo not given in full)
inactive: max response (CRL-7250) -8.18% | outcome (HEK293) | outcome (HaCat) | outcome (KB-3-1) | outcome (NIH3T3)

C=C[C@H]1[C@H](O[C@@H]2O[C@H](CO)[C@@H](O)[C@H](O)[C@H]2O)OC=C2C(=O)OCC[C@H]21
inactive: max response (CRL-7250) -1.15% | outcome (HEK293) | max response (HaCat) 1.24% | outcome (KB-3-1) | outcome (NIH3T3)

CC(C)=C1CC[C@]23CO[C@H](C2)[C@@](O)(C(=O)O)CCC13 (stereo not given in full)
inactive: max response (CRL-7250) 4.82% | outcome (HEK293) | max response (HaCat) -7.37% | max response (KB-3-1) 4.44% | max response (NIH3T3) 1.86%

CC(CCc1ccc(O)cc1)O[C@@H]1O[C@H](CO[C@H]2OC[C@](O)(CO)[C@H]2O)[C@@H](O)[C@H](O)[C@H]1O (stereo not given in full)
inactive: outcome (CRL-7250) | outcome (HEK293) | outcome (HaCat) | max response (KB-3-1) 6.77% | max response (NIH3T3) 3.14%

CC(=O)OC1CC(O)C2(C)C(CC(OC(C)=O)C3(C)C2CCC2(C)C(c4ccoc4)C(=O)C4OC423)C1(C)C (stereo not given)
inactive: max response (CRL-7250) -9.87% | outcome (HEK293) | max response (HaCat) -22.5% | max response (KB-3-1) 8.18% | max response (NIH3T3) -1.6%

COC(=O)C1(C)CCC(=O)C2(C)c3c(O)cc(C(C)C)cc3C(O)C(OC(C)=O)C12 (stereo not given)
inactive: max response (CRL-7250) -1.03% | max response (HEK293) -0.554% | max response (HaCat) -0.878% | max response (KB-3-1) 0.842% | outcome (NIH3T3)

CCC1NC(=O)C2C(Cl)C(Cl)CN2C(=O)C(C(C)O)NC(=O)CC(c2ccccc2)NC(=O)C(CO)NC1=O (stereo not given)
inactive: max response (CRL-7250) 3.8% | max response (HEK293) -1.23% | max response (HaCat) 4.16% | outcome (KB-3-1) | outcome (NIH3T3)

Cc1c(Cl)cccc1S(=O)(=O)Nc1nc(CC(=O)N2CCN(C)CC2)cs1
inactive: max response (CRL-7250) 0.391% | max response (HEK293) -10.3% | outcome (HaCat) | outcome (KB-3-1) | outcome (NIH3T3)

COCC1OC(=O)c2coc3c2C1(C)C1=C(C3=O)C2CCC(=O)C2(C)CC1O (stereo not given)
inactive: outcome (CRL-7250) | outcome (HEK293) | outcome (HaCat) | outcome (KB-3-1) | outcome (NIH3T3)

CO[C@@H]1[C@H](O)[C@@H](O[C@@H]2C[C@H]3CC[C@@H]4C(CC[C@]5(C)[C@@H](C6=CC(=O)OC6)CC[C@]45O)[C@@]3(C)[C@H](O)C2)O[C@H](C)[C@@H]1O[C@@H]1O[C@H](CO)[C@@H](O)[C@H](O)[C@H]1O (stereo not given in full)
active: Potency (CRL-7250) 109 nM | Potency (HEK293) 343 nM | Potency (HaCat) 769 nM | Potency (KB-3-1) 432 nM
inactive: outcome (NIH3T3)

CC(C)C1(OO)C=C2C(=O)CC3C(C)(C(=O)O)CCCC3(C)C2CC1 (stereo not given)
inactive: max response (CRL-7250) -0.339% | max response (HEK293) 2.31% | outcome (HaCat) | max response (KB-3-1) 7.41% | outcome (NIH3T3)

Clc1ccc(N2C[C@H]3CC[C@@H](C2)N3)nn1
inactive: max response (CRL-7250) -3.23% | max response (HEK293) 2.01% | max response (HaCat) -0.574% | max response (KB-3-1) 2.38% | outcome (NIH3T3)
